Records with an inconclusive call do not appear. Values without a mark were called inactive. Calls come from the whole dose curve; as a rule, active = well fitted activation curve with a large enough effect; inconclusive = small, poorly fitted or top-dose-only effect; inactive = no such curve, though single readings can be large or run the other way.
Assay: qHTS Assay for NPC1 Promoter Activators: Hit Validation Using Renila Luciferase Read-Out for NPC1; note: % of control where 0% means no effect
Details: Huh7 NPC1 promoter-luciferase reporter, luminescence, 24 h; series mostly up to 76.9 µM; activity change, positive = activation: at the top concentration
Text: Niemann Pick Type C (NPC) is a rare neurodegenerative lipidosis that is characterized by lipid storage in the endosomal/lysosomal system. Treatment modalities for this devastating disease are currently non-existent due to the severe obstacles associated with accessing the central nervous system with proteins or genes. The majority of mutations causing NPC disease are missense mutations that are distributed throughout the length of the NPC1 protein, with the most prevalent being the I1061T allele. Although NPC1 mutant proteins may be functional, they are typically trapped in the ER due to misfolding. […] We have developed and optimized a cell based renilla luciferase reporter assay in 1536 well format for the identification of up-regulators of the mutant Rab9 promoter. This assay presents data on the validation of hits from the primary screen, which used a firefly luciferase read-out. NIH Chemical Genomics Center [NCGC] NIH Molecular Libraries Probe Production centers Network [MLPCN] MLPCN Grant: MH089375 Assay Submitter (PI): Yiannis A. Ioannou
Huh7 cells stably expressing NPC promoter-luciferase will be seeded at 1,500 cells/well in 5 uL in 1,536-well white opaque plates with 23 nL/well of compound in DMSO solution. The assay plates will be incubated at 37 deg C for 24 hours, after which 3 uL/well BriteLite plus luciferase detection reagent mixture (Perkin Elmer) will be added. Luminescence signal will be measured in a ViewLux plate reader (Perkin Elmer) after a 10 minute incubation at the room temperature.

SMILES	activity change, positive = activation [%]
O=C1c2ccccc2C(=O)N1Cc1nc2ccccc2c(=O)n1-c1cccnc1	-8.39
CN1CCc2cc3c(c4c2C1Cc1ccccc1-4)OCO3 (stereo unspecified)	-61.6
Cc1cccn2c(NCC3CCCO3)c(C(C)C)nc12 (stereo unspecified)	7.06
COc1ccc(C(CC(=O)N2CCC3(CC2)OCCO3)NS(=O)(=O)c2ccc(F)cc2)cc1 (stereo unspecified)	24.6
COc1cccc(CCNCc2ccc(SC)cc2)c1	-52.1
CCC(=NCc1cccnc1)c1c(O)n(-c2ccccc2)c(=O)[nH]c1=O	-9.97

From PubChem BioAssay AID720526 (National Center for Advancing Translational Sciences (NCATS), 2013)
